Data taken from PubChem BioAssay AID624330 (Southern Research Specialized Biocontainment Screening …, 2012).
The campaign covered roughly 340,000 compounds. About 2,100 (0.62%) were called active.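 Rule for the calls: active = first-screen hits whose inhibition reached a set limit at any dose in the follow-up dose series; inconclusive = inhibition above the set first-screen limit but never retested; inactive = the rest.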 Only a sample is shown. Results with a measured potency or affinity are listed apart.

Target: Rac GTPase-activating protein 1 (Homo sapiens) (UniProt Q9H0H5)
Experiment: blockers of MgcRacGAP-driven Rac1 GTP hydrolysis – biochemical, ADP Hunter fluorescence, primary and confirmatory, confirmation (AID 624330);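 note: fluorescence reports GDP produced by GAP-driven GTP hydrolysis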
Conditions: MgcRacGAP-stimulated Rac1 GTP hydrolysis, at 30 µM, hits give high values, GST-tagged Rac1 F28L mutant substrate

Sequence of Rac GTPase-activating protein 1 (Homo sapiens) (Q9H0H5 whole entry, looked up): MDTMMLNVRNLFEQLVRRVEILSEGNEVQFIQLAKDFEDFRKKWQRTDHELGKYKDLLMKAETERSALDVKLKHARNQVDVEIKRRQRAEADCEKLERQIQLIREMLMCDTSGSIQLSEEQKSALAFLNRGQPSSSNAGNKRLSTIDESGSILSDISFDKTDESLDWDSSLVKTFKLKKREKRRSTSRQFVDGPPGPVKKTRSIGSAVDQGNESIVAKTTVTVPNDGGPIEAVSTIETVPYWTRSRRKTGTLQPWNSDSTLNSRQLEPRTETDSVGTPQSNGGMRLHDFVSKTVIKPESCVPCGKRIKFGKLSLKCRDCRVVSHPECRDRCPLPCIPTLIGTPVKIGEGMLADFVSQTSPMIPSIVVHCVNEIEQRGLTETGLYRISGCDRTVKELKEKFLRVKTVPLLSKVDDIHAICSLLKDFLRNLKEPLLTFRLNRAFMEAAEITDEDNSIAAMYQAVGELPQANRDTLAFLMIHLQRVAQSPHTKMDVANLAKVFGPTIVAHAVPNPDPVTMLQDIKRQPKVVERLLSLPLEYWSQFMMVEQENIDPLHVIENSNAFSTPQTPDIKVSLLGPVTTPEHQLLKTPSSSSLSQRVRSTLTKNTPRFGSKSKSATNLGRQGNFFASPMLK

inhibition, inactive:
Cc1cc(O)ccc1NC(=S)NC(=O)c1cncc(Br)c1 11%
CC(C)CCNC(=O)c1cccc(C(=O)NCCC(C)C)c1 9.34%
COc1ccc(/C=N/N=C(\N)c2nonc2N)cc1OC 0.88%
N/C(=N\N=C\c1cccc(O)c1)c1nonc1N 7.37%
Cc1ccc(/C=N/N=C/c2ccc(C)cc2)cc1 4.21%
COc1ccc(/C=N/N=C(\N)c2nonc2N)cc1 6.95%
C(=N\N=C\c1ccccc1)/c1ccccc1 5.71%
COc1cc(/C=N/N=C(\N)c2nonc2N)cc(OC)c1O 19.5%
COc1ccc(C(=O)NN=C2CCCC2)cc1OC -4.29%
CC(C)NC(=O)N(C)C[C@H]1Oc2ccc(NC(=O)Cc3ccccc3)cc2C(=O)N([C@H](C)CO)C[C@@H]1C -4.37%
O=C(Nc1ccc(Cl)c(Cl)c1)N1N=CCC1c1ccccc1 (configuration not stated) 0.69%
COc1ccc(-c2cc(C(F)F)n3ncc(C(=O)Nc4c(C)n(C)n(-c5ccccc5)c4=O)c3n2)cc1 5.73%
COc1ccccc1NS(=O)(=O)c1cc(NC(=S)NCCN2CCOCC2)ccc1N1CCOCC1 21.5%
Cc1ccc(S(=O)(=O)N2CCCCC2)cc1NC(=O)C1=NN(c2ccccc2)C(=O)CC1 4.16%
Fc1ccc(OCc2nc3ccccc3s2)cc1 3.88%
c1ccc(OCc2nc3ccccc3s2)cc1 7.47%
O=c1oc2ccccc2c(O)c1Sc1c(O)c2ccccc2oc1=O 16.1%
COc1cc(C(=O)NCCCCc2ccccc2)cc(OC)c1OC 5.47%
COc1ncnc2c1ncn2CCCNCc1ccccn1 12.9%
COC(=O)C(NC(C)=O)(Nc1sc2c(c1C(N)=O)CCCC2)C(F)(F)F (configuration not stated) 4.3%
COc1ccc(CNc2ncc(-c3ccccc3)n2C)c2ccccc12 23.6%
Cn1c(-c2ccc(F)cc2)cnc1NCc1ccc(F)cc1F 29.6%
Cc1ccc(CNc2nc3ccccc3n2C)o1 8.19%
COc1ccc(CNc2ncc(-c3ccc(Cl)cc3)n2C)c(OC)c1OC 16.9%
COc1ccc(CNc2ncc(-c3cccc([N+](=O)[O-])c3)n2C)c(OC)c1OC 28.9%
Cn1c(-c2ccc(F)cc2)cnc1NCc1ccccc1F 25.9%
Cn1c(-c2ccccc2)cnc1NCc1cc(Cl)ccc1O 31.7%
COc1ccccc1CNc1ncc(-c2ccc(F)cc2)n1C 28.3%
COc1ccc(CNC(=O)c2ccc(Cn3nc(C)c([N+](=O)[O-])c3C)o2)cc1 5.77%
Cc1cc(C)c(SSc2nnnn2-c2ccccc2)c(C)c1 27.2%
CC1CN(C(=O)CCNC(=O)c2ccccc2Cl)CC(C)O1 (configuration not stated) 4.76%
COC(=O)[C@H](C(C)C)N(Cc1ccccc1)S(=O)(=O)CCN1CCN(c2ccccc2)CC1 3.71%
Cc1c(Br)c([N+](=O)[O-])nn1CC(=O)Nc1nccs1 -2.73%
COc1ccc(S(=O)(=O)NC(CC(=O)NC2CCCC2)c2ccco2)cc1 (configuration not stated) 5.91%
O=C(C1CCN(S(=O)(=O)c2cccc3nsnc23)CC1)N1CCc2ccccc2C1 -5.35%
Cn1c(-c2ccc(F)cc2)cnc1NCc1ccc(C#N)cc1 24.6%
Cn1c(-c2ccc(F)cc2)cnc1NCc1ccccc1 25.3%
COc1cc(N2C(=O)C=CC2=O)c(OC)cc1Cl -11.4%
COc1ccc(N2C(=O)C3CC(C)=C(C)CC3C2=O)c(OC)c1 (configuration not stated) 0.34%
O=C1C=CC(=O)N1c1ccccn1 7.4%
O=C(c1ccccc1)c1ccccc1N1C(=O)C=CC1=O 17.1%
CCCc1cc(=O)[nH]c(SCC(=O)Nc2ccc(C)c(S(=O)(=O)N3CCCCC3)c2)n1 6.98%
COc1cccc(OC)c1C(=O)N1CCN(c2ccccn2)CC1 6.84%
COC(=O)c1c(NC(=O)c2cccnc2)sc(C(=O)N(C)C)c1C 4.99%
COc1ccc(-c2cc(-c3ccc(OC)c(OC)c3)n[nH]2)c(O)c1 8.89%
COc1ccc(-c2cc(-c3ccccc3O)[nH]n2)cc1OC 13.3%
COc1ccc(-c2cc3cc(OC)c(OC)cc3c(C)n2)cc1C 6.32%
COc1ccccc1-c1c(-c2ccc(O)cc2O)n[nH]c1C(F)(F)F 13.8%
COc1ccc(-c2cncnc2-c2ccc(OC)cc2O)cc1 2.33%
COc1ccc(-c2nc(N)ncc2-c2ccccc2OC)c(O)c1 5.57%
COc1ccc(-c2c(-c3ccc(O)cc3O)n[nH]c2C(F)(F)F)cc1 9.47%
COc1ccc(-c2cc3cc(OC)c(OC)cc3c(C)n2)cc1 6.65%
COc1ccc(CNC(=O)C2CCCN(c3nn4c(=O)cc(C)nc4s3)C2)cc1 (configuration not stated) 12.2%
CC1C2Cn3c(nc4ccccc43)C1N(C(C)C)O2 (configuration not stated) 10.4%
Nc1ccc(C(=O)O)cc1S(=O)(=O)O 14.3%
CCOC(=O)c1cnc2c(Cl)c(Cl)ccc2c1NCCN1CCOCC1 8.14%
O=C(NC(=S)Nc1ccccc1Br)C1CCCCC1 13%
CCCN(CC(=O)Nc1ccccc1C)C(=O)C1CCN(S(=O)(=O)c2ccc3c(c2)OCCO3)CC1 4.31%
O=C(CCc1ccccc1)n1nc(-c2ccccc2)nc1NCc1ccco1 7.46%
COc1ccc(-c2nc(C(=O)O)cs2)cc1OC -2.83%
COc1ccc(-c2nc(CCl)cs2)cc1OC 1.88%
CCOc1ccc(-c2cc(C(=O)OC)[nH]n2)cc1 0.73%
CN(C)S(=O)(=O)c1ccc(C(=O)Nc2cccc(S(=O)(=O)NC3=NCCC3)c2)cc1 3.74%
O=[N+]([O-])c1ccc(N2CCN(c3cccc(Cl)c3)CC2)cn1 8.34%
Cn1c(-c2ccccc2)c(C(=O)CCl)c2ccccc21 -6.3%
Cn1c(-c2ccccc2)c(C(=O)CC#N)c2ccccc21 5.99%
CCOc1ccc2nc(-c3ccc(OC)c(OC)c3)cc(C(=O)O)c2c1 11.1%
COc1ccc(-c2cc(C(=O)Nc3ccc(C(N)=O)cc3)c3ccccc3n2)cc1OC 12.9%
COc1ccc(-c2cc(C(=O)Nc3ccc(S(N)(=O)=O)cc3)c3ccccc3n2)cc1OC -3.78%
COc1cc(-c2cc(C(=O)O)c3cc4ccccc4cc3n2)cc(OC)c1OC 11.4%
O=C(Nc1ccc(NC(=O)C2CC2)cn1)c1ccccc1 9.99%
COc1ccccc1-c1noc(-c2ccccc2C(=O)NCc2ccco2)n1 4.73%
Cc1ccc(C)n1CCN1CCN(S(=O)(=O)c2ccc(F)cc2F)CC1 4.22%
S=c1[nH]nc(-c2ccco2)n1/N=C/c1ccccc1Cl 14.4%
S=c1[nH]nc(-c2ccco2)n1/N=C/c1cccc(Cl)c1 12%
S=c1[nH]nc(-c2ccco2)n1/N=C/c1c(Cl)cccc1Cl 8.7%
S=c1[nH]nc(-c2ccco2)n1/N=C/c1ccc(Cl)c(Cl)c1 7.47%
COc1cccc(NC(=O)CN(C)C(=O)CSc2nc3ccccc3s2)c1 -3.45%
CCOc1ccc(N2C(=O)CC(NCCc3ccc(S(N)(=O)=O)cc3)C2=O)cc1 (configuration not stated) 9.91%
O=C(O)[C@H]1CCCC[C@H]1C(=O)Nc1ccc(S(=O)(=O)N2CCCCC2)cc1 6.35%
CCOc1ccc(/C=N/NC(=O)c2ccc(Cn3cc(Br)cn3)o2)cc1 -8.44%
CC(=O)C(=Nc1ccc(Cl)cc1Cl)NNc1cccc(Cl)c1 22.6%
c1ccc(Oc2cccc(OCCCCN3CCCC3)c2)cc1 18.1%
CC1CC(C)CN(CCOc2cccc(Cl)c2Cl)C1 (configuration not stated) 18.8%
CCC(=O)c1ccccc1OCCCN1CCC(Cc2ccccc2)CC1 16.5%
Clc1cccc(OCCCN2CCCC2)c1Cl 19%
CC1CN(CCOc2cccc(Oc3ccccc3)c2)CC(C)O1 (configuration not stated) 19.8%
CCN1CCN(Cc2ccc(OCc3ccccc3)c(OC)c2)CC1 14.4%
CCOc1ccccc1OCCN1CCC(Cc2ccccc2)CC1 11.1%
COC(=O)c1ccccc1OCCN1CCCCCC1 24.5%
CCc1ccc(/C([O-])=C(/C(=S)NCCN2CCOCC2)[n+]2ccccc2)cc1 -2.62%
CC[C@]12c3[nH]c4ccc(Cl)cc4c3CCN1C(=O)[C@@H](CC(=O)NCc1ccco1)C[C@@H]2C(=O)N1CCN(C(=O)C2CC2)CC1 9.23%
CC12CCC(=O)N1C(C(=O)N1CCN(S(=O)(=O)c3ccccc3F)CC1)CS2 (configuration not stated) 2.86%
CCOC(=O)c1ccc2c(c1)nc(-c1ccc(F)cc1)c1nccn12 0.78%
COc1ccc(CN2CCOCCOCCOCCOCCOCC2)cc1 12.1%
CCC(=O)Nc1cccc(NC(=O)CN2CCN(c3ccccc3OC)CC2)c1 9.77%
Cc1ccc(C2(C)NC(=O)N(CC(=O)N(c3ccccc3)C3CCS(=O)(=O)C3)C2=O)cc1 (configuration not stated) -6.22%
